Screening data: PubChem, several laboratories
Sampled rows, rich in hits. Any-hit rate of the full collection: about 8.9%.
WNV protease inh: WNV NS2B-NS3 proteinase inhibition; actives 0.18% (n = 65,000); z-score (concentration not given with the values); WNV NS2B-NS3 protease, fluorogenic substrate Ex360/Em465; stronger effect = lower value; AID 577; in the data active = z-score below about -3
M1 antagonist: M1 muscarinic receptor (rat) antagonism; P08482; CHO-M1 cells, Fluo-4 calcium, ACh EC80 antagonist mode; stronger effect = lower value; B-score at 10 µM; actives 3.4% (n = 64,000);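 active = calcium fluorescence response, raw or row-and-column corrected B-score, differing from the plate sample mean either way at a set confidence level, mostly lower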
Target sequence (P08482 whole entry, looked up): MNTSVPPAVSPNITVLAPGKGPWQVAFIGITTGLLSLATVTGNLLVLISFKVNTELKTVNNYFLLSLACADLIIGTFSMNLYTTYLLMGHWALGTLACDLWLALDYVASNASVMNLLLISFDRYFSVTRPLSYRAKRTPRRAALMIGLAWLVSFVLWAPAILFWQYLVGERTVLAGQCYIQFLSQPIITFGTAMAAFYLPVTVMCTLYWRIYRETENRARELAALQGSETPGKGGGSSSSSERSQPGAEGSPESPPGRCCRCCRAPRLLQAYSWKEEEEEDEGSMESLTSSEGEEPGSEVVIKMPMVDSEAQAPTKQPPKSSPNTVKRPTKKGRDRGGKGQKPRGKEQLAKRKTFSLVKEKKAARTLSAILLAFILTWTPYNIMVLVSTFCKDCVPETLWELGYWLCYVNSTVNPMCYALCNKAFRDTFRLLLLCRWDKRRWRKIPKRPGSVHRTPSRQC
M1 ag: agonists of M1 muscarinic receptor. actives 3% (n = 64,000). B-score at 10 µM. CHO-M1 cells, Fluo-4 calcium fluorescence, agonist mode; stronger effect = higher value;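 active = fluorescence rise, raw or as B-score row- and column-corrected plate score, outside the 99.7% band of its plate's samples, either direction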
Htt clearance: compounds clearing mutant huntingtin protein; HeLa Exon1htt(103Q)mCFP, aggregate imaging; zero = plate's median compound well; inhibition, % at 1.5 µM; actives 0.42% (n = 47,000); AID 853;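 active = inhibition of aggregate fluorescence above about 70%, also judged a hit by eye on the cell image, limit read from the data, passing the limit was not always enough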;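 also: cells exposed to compound for three days before fixation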
D1 mod: D1 dopamine receptor (human) allosteric modulation. P21728. HEK293 D1, CRE-luciferase, dopamine EC30 potentiation; actives deviate in either direction. B-score at 10 µM. actives 5.9% (n = 58,000);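 active = luminescence count or its row- and column-corrected plate score outside the 99.7% band of the plate's sample wells, on either side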
D1 PAM confirm: D1 receptor (human) allosteric modulation, confirmed; HEK293 D1 CRE-luciferase, dopamine EC30 potentiation; stronger effect = higher value; AID 642; luminescence at 10 µM; actives 88% (n = 2,200); shares compounds with D1 mod;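 active = luminescence in either of two replicates above the same-plate mean plus 3 SD of the low-dose dopamine control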
D1 no dopamine: activates D1 CRE-luciferase signal without dopamine present | HEK293 D1 CRE-luciferase, luminescence, no dopamine; stronger effect = higher value | luminescence at 10 µM | actives 0.8% (n = 1,900) | shares compounds with D1 mod; in the data active = luminescence above about 3900
Isoprot counter: alters isoproterenol CRE-luciferase response in HEK293 cells; shares compounds with D1 mod; HEK293 D1 CRE-luciferase, isoproterenol EC30 counter-screen; calls only at 10 µM; actives 63% (n = 2,200); AID 647;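 active = luminescence in either replicate above plate mean of wells with a partly effective reference agonist dose plus 3 SD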;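 also: isoproterenol raises cAMP through native beta-adrenoceptor Gs so signal bypasses D1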
* marks the source's active call; other numbers are inactive results.

For COc1ccccc1NC(=O)CCN1CCN(CCC(=O)Nc2ccccc2OC)CC1 the results were WNV protease inh -0.61, M1 antagonist -0.00495, M1 ag 0.00238 and D1 mod -0.0158.
For Clc1ccc(OCc2nnc3n2N=C(c2ccc4c(c2)OCCO4)CS3)c(Cl)c1 the results were WNV protease inh -1.36, M1 antagonist 0.265, M1 ag 0.439, D1 mod 3.97*, D1 PAM confirm 9040*, D1 no dopamine 1568 and Isoprot counter active.
Screening Clc1cccc(Cl)c1-c1nnc2ccc(N3CCOCC3)nn12 returned WNV protease inh -0.9, M1 antagonist 0.115, M1 ag 0.488, Htt clearance -60.7 and D1 mod 1.44.
Screening Cc1nc2cc(-c3ccc(Cl)cc3)nn2c(C)c1CCC(=O)NCc1ccco1 returned Htt clearance -12.2.
O=S(=O)(Nc1cccc(-c2nc3cccnc3s2)c1)c1ccc2c(c1)OCCO2 was read as WNV protease inh 0.68, M1 antagonist -0.0632, M1 ag 1.46, D1 mod 4.65*, D1 PAM confirm 8604*, D1 no dopamine 1424 and Isoprot counter inactive.
CCOC(=O)c1[nH]c(C)c(C(=O)OCc2c(C)noc2C)c1C was read as WNV protease inh 0.13, M1 antagonist -0.279, M1 ag 0.776, D1 mod 5.07*, D1 PAM confirm 7568*, D1 no dopamine 880 and Isoprot counter active.
Screening N#Cc1c(-c2ccccc2)nc(N2CCCCCC2)[nH]c1=O returned WNV protease inh -0.22, M1 antagonist -0.837, M1 ag 0.047, Htt clearance 5.4, D1 mod 12.5*, D1 PAM confirm 26112*, D1 no dopamine 1656 and Isoprot counter active.
COc1cccc(C2CC(C(F)(F)F)n3ncc(C(=O)NCC4CCCO4)c3N2)c1 (stereo not given) was read as WNV protease inh 0.79, M1 antagonist 0.222, M1 ag -0.123 and D1 mod 1.19.
Nc1[nH]nc2nc(N3CCCC3)nc(-c3ccccc3)c12 was read as WNV protease inh -0.35, M1 antagonist 0.2, M1 ag -0.0306, D1 mod 15.4*, D1 PAM confirm 18304*, D1 no dopamine 1740 and Isoprot counter active.
`NC(=O)C1CCN(c2nc(-c3ccccc3)nc3ccccc23)CC1` gave WNV protease inh -0.71, M1 antagonist 0.00852, M1 ag 0.356, D1 mod 15.4*, D1 PAM confirm 24116*, D1 no dopamine 1564 and Isoprot counter active.
Screening COc1ccc(C2C(C(=O)NCc3ccccc3)=C(C)Nc3ncnn32)cc1OC (stereo not given) returned WNV protease inh 0.11, M1 antagonist 0.112, M1 ag 0.173 and D1 mod -0.734.
CCCS(=O)(=O)N1CCC(C(=O)NCc2ccccc2Cl)CC1 was read as WNV protease inh 0.06, M1 antagonist -0.154, M1 ag -0.201, Htt clearance -6.3 and D1 mod -0.161.
CCC(=O)N1CCc2cc(S(=O)(=O)NCCC(=O)NC3CCCc4ccccc43)ccc21 (stereo not given) was read as WNV protease inh 1.94, M1 antagonist 0.757, M1 ag 0.182, D1 mod 3.82*, D1 PAM confirm 8544*, D1 no dopamine 1768 and Isoprot counter inactive.
Screening COc1ccc(C2CC(c3cccc(OC)c3)n3nc(N)nc3N2)cc1 (stereo not given) returned WNV protease inh -0.64, M1 antagonist 0.365, M1 ag -0.0911 and D1 mod -0.413.
Screening O=C(O)C1CC=CCC1C(=O)N1CCCC1 (stereo not given) returned WNV protease inh -0.9, M1 antagonist 0.515, M1 ag 1.6 and D1 mod 0.795.
For CCOC(=O)c1cc(-c2ccc(N)cc2)sc1N the results were WNV protease inh 0.05, M1 antagonist -0.329, M1 ag 0.167, Htt clearance 9.8, D1 mod 10.5*, D1 PAM confirm 21552*, D1 no dopamine 1580 and Isoprot counter active.
